# Results published in PubChem BioAssay (NCI).
# “And” between values parts separate entries of the source, which are not always exact repeats. Identical values can stand only once. The panel holds about 83,000 compounds, 20% with a hit somewhere; the sample as a whole holds those more often.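 Values shown are percent growth following 48 h exposure of cells in 96-well plates to a single concentration of compound; below 10 was considered active.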 The source made the active and inactive calls.
# System: MDA-MB-468 breast
# Experiment: NCI-60 one-dose screen, 48 h (100 = growth as untreated, 0 = no growth, -100 = all killed)
# Details: 10 µM unless noted
row,SMILES,growth
1,COc1ccc2c(c1)c(-c1cc(N)n3nc(-c4cn(C)c5ccc(OC)cc45)cc3n1)cn2C,142% (inactive)
2,COc1ccc(/C=N/C2=C(C#N)C(c3ccc(OC)cc3)c3ccc4ccccc4c3O2)cc1 (stereo not given),38.2% (inactive)
3,CCOC(=O)c1cnn(CC(C)O)c1NC(=O)NCc1ccccc1C(F)(F)F (stereo not given),103% (inactive)
4,Cc1ccccc1C1CC(=O)c2ccccc2C1C (stereo not given),83% (inactive)
5,CCC(C)C1(C2CCCC2)NC(=O)NC1=O (stereo not given),115% (inactive) and 121% (inactive)
6,N#Cc1c(Nc2ccccc2)nc2n(c1=O)-c1ccccc1Sc1ccccc1-2,72.8% (inactive)
7,O=C(CCN1C(=O)/C(=C/c2ccc(Cl)cc2)SC1=S)NCCCN1CCOCC1,100% (inactive)
8,CCOC(=O)CNC(=O)CCCCSc1ncnc2nc[nH]c12,95.4% (inactive)
9,COc1cccc(-c2nc3sccn3c2-c2ccnc(NCCCNS(=O)(=O)c3c(Cl)cccc3Cl)c2)c1,49.3% (inactive)
10,CCN1C(=O)N(CC)C2C1NN=c1s/c(=C3\C(=O)Nc4ccccc43)c(=O)n12 (stereo not given),-20.9% (active)
11,O=[N+]([O-])c1ccc(-c2cn3nc(-c4c[nH]c5ccccc45)sc3n2)cc1,96% (inactive)
12,CC[C@H](Nc1ncnc2nc[nH]c12)c1nc2cccc(NCc3ccc(C(=O)NO)nc3)c2c(=O)n1-c1ccccc1,11.1% (inactive)
13,CN1C(=O)C(=Cc2cn(Cc3ccccc3)c3ccc(Br)cc23)C(=O)N(C)C1=O,-49.4% (active)
14,O=C(/C(=C/c1cccc([N+](=O)[O-])c1)c1ccccc1)c1ccccc1,38.2% (inactive)
15,O=C1C(Cl)=C(Nc2ccccc2)C(=O)c2ccccc21,-77.8% (active)
16,O=C(C(=O)c1ccc2c(c1)OCO2)c1ccc2c(c1)OCO2,96.9% (inactive)
17,N/N=C(\C(=N\N)c1ccccc1)c1ccccc1,94% (inactive)
18,COc1ccc(/C(=C\c2cc(OC)c(OC)c(OC)c2)C(=O)Nc2nc3ccc(Cl)cc3s2)cc1,96.4% (inactive)
19,O=C(CSc1nc2ccccc2c(=O)n1CCc1ccccc1)Nc1ccc(S(=O)(=O)Nc2ccc(Cl)nn2)cc1,103% (inactive)
20,CC(=O)O[C@H]1CC2CCC3C(CC[C@@]4(C)C3C[C@H]([N+]3(C)CCCCC3)[C@@H]4OC(C)=O)[C@@]2(C)C[C@@H]1N1CCCCC1 (stereo not given in full),106% (inactive)

row,SMILES,growth
1,C=CC(=O)N1CCC[C@@H](n2nc(-c3ccc(Oc4ccccc4)cc3)c3c(N)ncnc32)C1,-17.5% (active)
2,C#CCOc1cccc(/C(N)=N/C(N)=N/c2nc3ccccc3s2)c1,76.4% (inactive)
3,COC(=O)Cc1cc(COC(C)=O)ccc1C,108% (inactive)
4,O=C(Nn1c(NCC(=O)N2c3ccccc3Sc3ccccc32)nnc1-c1ccc(O)cc1)c1ccccc1,104% (inactive)
5,COC(=O)c1nc(-c2ccc(C)cc2)oc1Sc1ccc(C)cc1,121% (inactive)
6,CN(C)c1ccc(/C=C2/C=C(c3ccccc3)OC2=O)cc1,-8.42% (active)
7,CCOC(=O)c1c2c(n3cccc(F)c13)C(=O)c1ncccc1C2=O,39.6% (inactive)
8,Cc1c(NC(=O)c2sc3nc4c(cc3c2N)CN(Cc2ccccc2)CC4)cccc1C(F)(F)F,-5.77% (active)
9,Cc1cccc2c1C[C@@]1(C2=O)C(c2ccc(C(C)(C)C)cc2)=NOS1=O (stereo not given in full),88.2% (inactive)
10,O=Nc1c(-c2c(O)[nH]c3cc(Br)ccc23)[nH]c2ccccc12,-34.2% (active)
11,O=C1NN(C(=O)c2ccccc2)C(c2ccc(Cl)c(Cl)c2)=C/C1=C\c1ccc([N+](=O)[O-])cc1,84.2% (inactive)
12,COc1cc(/C=C2\C=C(c3ccccc3)N(CCc3ccccc3)C2=O)cc(OC)c1OC,89.2% (inactive)
13,COc1c(B(O)O)cccc1-c1nc2ccc3[nH]ncc3c2c2c1C1CCC2C1 (stereo not given),89.9% (inactive)
14,COc1cc(C(F)(F)F)ccc1-c1cc(-c2ccc(F)cc2)n[nH]1,75.6% (inactive)
15,Cc1cc(C)c(S(=O)O)c(C)c1,106% (inactive)
16,COc1ccc(-c2nc3cc(C(=O)Nc4cc(OC)c(OC)c(OC)c4)ccc3n2C2CCCCC2)cc1,128% (inactive)
17,O=C(Nc1ccc(/C=C2\SC(=O)N(Cc3ccc(OC(F)(F)F)cc3)C2=O)cc1)c1ccc(Cl)c([N+](=O)[O-])c1,12.5% (inactive)
18,CCNC(=NCCCN(C)C)N/C(N)=N/c1nc2ccccc2s1,94.3% (inactive)
19,CCOC(=O)c1nn(C2CCCCO2)c2ccc(NC(=O)CN3CCOCC3)cc12 (stereo not given),107% (inactive)
20,CCOC(=O)/C=C1\S/C(=N\Nc2cc(=O)[nH]c3ccc(Cl)cc23)N(c2ccccc2)C1=O,80.8% (inactive)
